Measurements: PubChem BioAssay (NCATS)
Inconclusive results are not listed. Active and inactive are the calls of the source. Calls follow the shape of the dose curve; as a rule, active = well fitted curve in the direction sought with a large enough effect; inconclusive = small, poorly fitted or top-dose-only effect, or another doubt; inactive = no such curve, though single readings can be large; an effect the other way counts as inactive or inconclusive.

How the values were obtained:
[1] = tested on: Zika virus NS2B-NS3 protease; assay: Primary screen GU AMC qHTS for Zika virus inhibitors (AID 1347154); also: nearly all actives have a fitted effect of over 70% in size; also: potency is read from the fitted curve at half-maximal effect
Outline: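 Unlinked Zika NS2B hydrophilic domain/NS3 protease domain noncovalent complex (25 nM final) in 10 mM Tris-HCl pH 8.0, 0.01% Tween 20, with AMC peptide substrate. Fluorescence (ex 340, em 450 nm) change over 15 min, room temperature; percent inhibition fitted to 4-parameter Hill equation.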

[2] = tested on: Zika virus NS2B-NS3 protease (unlinked complex); assay: Primary screen GU Rhodamine qHTS for Zika virus inhibitors: Unlinked NS2B-NS3 protease assay (AID 1347159); also: % is scaled to controls: 0 for no effect and ±100 for the full control effect; nearly all actives have a fitted effect of over 60% in size
Outline: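 Compounds, tested up to 114 microM, were incubated for 15 minutes with 25 nM unlinked NS2B-NS3 protease at pH 8.0. Cleavage of 1.5 microM Rhodamine110 substrate was then followed by fluorescence for 15 minutes.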

[3] = tested on: Zika virus NS2B-NS3 protease (linked construct); assay: Primary screen NINDS Rhodamine qHTS for Zika virus inhibitors (AID 1347160); conditions: outcome: dose series up to 57.1 µM unless noted; also: nearly all actives have a fitted effect of over 55% in size
Outline: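 Percent inhibition, normalized to uninhibited and enzyme-free controls, is fitted to a 4-parameter Hill equation. Fluorescence change comes from a 15-min cleavage of 1.5 microM bis-peptide Rhodamine110 substrate by 25 nM linked NS2B-NS3 at room temperature.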

[4] = qHTS to identify inhibitors of the type 1 interferon - major histocompatibility complex class I in skeletal muscle: primary screen against the NCATS Pharmaceutical Collection (AID 1347407);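 also: luminescence of HiBiT knocked into endogenous HLA-B as interferon-induced MHC class I level; % is scaled to controls: 0 for no effect and ±100 for the full control effect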
Outline: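 Cells were seeded with 4 ng/ml IFN-beta, incubated 1 h, then dosed with compounds over eight 1:5 steps up to 46 uM final. After 24 h at 37 C, HiBiT lytic reagent was added and luminescence read after 10 min lysis in the dark.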

[5] = qHTS to identify inhibitors of the type 1 interferon - major histocompatibility complex class I in skeletal muscle: primary screen against the NCATS Mechanism Interrogation Plate v5.0 (MIPE) Libary (AID 1347411); also: nearly all actives have a fitted effect of over 65% in size; also: potency is read from the fitted curve at half-maximal effect
Outline: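 Immortalized human C25cl48 myoblasts with HiBit knocked into endogenous HLA-B*08:01 were stimulated with 4.0 ng/ml IFN-beta and exposed to compounds (11-point 1:3 titration, top 46 uM final) for 24 hrs at 37 C; HiBiT lytic luminescence measured.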

[6] = target: Protein phosphatase 1D (Homo sapiens) (UniProt O15297); assay: RapidFire Mass Spectrometry qHTS Assay for Modulators of WT P53-Induced Phosphatase 1 (WIP1) (AID 1347424);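 also: amount of dephosphorylated VEPPL-S-QETFS peptide product formed by WIP1; plate controls were DMSO wells for no effect and GSK830371 inhibitor control at 10 µM for full effect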
Protein phosphatase 1D (Homo sapiens), sequence (O15297 whole entry, looked up): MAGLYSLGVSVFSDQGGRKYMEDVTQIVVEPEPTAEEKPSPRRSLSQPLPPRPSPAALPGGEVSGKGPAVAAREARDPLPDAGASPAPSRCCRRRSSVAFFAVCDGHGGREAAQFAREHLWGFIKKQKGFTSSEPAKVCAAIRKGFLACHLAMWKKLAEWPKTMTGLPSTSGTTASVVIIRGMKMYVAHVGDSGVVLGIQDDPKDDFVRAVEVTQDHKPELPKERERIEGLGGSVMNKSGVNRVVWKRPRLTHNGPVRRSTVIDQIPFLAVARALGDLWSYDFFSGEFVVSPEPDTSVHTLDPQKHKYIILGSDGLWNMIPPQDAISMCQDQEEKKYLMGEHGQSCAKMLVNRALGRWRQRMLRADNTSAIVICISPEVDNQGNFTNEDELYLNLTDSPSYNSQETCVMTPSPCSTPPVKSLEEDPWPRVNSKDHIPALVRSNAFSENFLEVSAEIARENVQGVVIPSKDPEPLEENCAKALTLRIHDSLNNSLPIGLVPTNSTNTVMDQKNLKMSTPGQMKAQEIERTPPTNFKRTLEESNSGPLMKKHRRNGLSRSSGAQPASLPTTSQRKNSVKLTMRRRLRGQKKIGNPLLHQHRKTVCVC
Outline: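 WIP1 (10 nM final) was preincubated 1 h at room temperature with compounds in Tris-HCl pH 7.5, 30 mM MgCl2, TCEP, EGTA, BSA; 2 uM VEPPL-pS-QETFS phosphopeptide was added for 5 min, quenched with formic acid, and dephosphorylated product quantified by RapidFire MS.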

[7] = tested on: Zika virus NS2B-NS3 protease (unlinked); assay: Optimization of GU AMC qHTS for Zika virus inhibitors: Unlinked NS2B-NS3 protease assay (AID 1347151); also: nearly all actives have a fitted effect of over 80% in size; also: potency is read from the fitted curve at half-maximal effect
Outline: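 Percent inhibition is derived from the 15-min change in AMC fluorescence, normalized against no-inhibitor and no-enzyme controls, then fitted to a 4-parameter Hill curve. Aprotinin was the intraplate control.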

[8] = qHTS for inhibitors of adenylyl cyclases using a fission yeast platform: a pilot screen against the NCATS LOPAC library (AID 1347410);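 also: plate controls were DMSO vehicle for no effect and DPI positive control for full effect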
Outline: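 Growth medium went into the plates first, then compounds were pinned (final up to 57 µM), then CHP2027 yeast were added. Plates were incubated overnight (18 h) at 30C in the dark, and GFP was measured by laser scanning cytometry.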

[9] = tested on: Zika virus NS2B-NS3 protease (linked construct); assay: Confirmatory screen NINDS AMC qHTS for Zika virus inhibitors (AID 1347152); also: nearly all actives have a fitted effect of over 70% in size; also: potency is read from the fitted curve at half-maximal effect
Outline: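 In this dose-response qHTS, AMC release from 10 microM Bz-Nle-KRR-AMC by 1 nM linked protease is measured over 15 minutes (about 20% conversion) at pH 8.0. Percent inhibition is fitted to a 4-parameter Hill curve.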

[10] = Confirmatory screen NINDS Rhodamine qHTS for Zika virus inhibitors (AID 1347161); also: nearly all actives have a fitted effect of over 60% in size; also: potency is read from the fitted curve at half-maximal effect
Outline: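 Kinetic fluorescence (Ex 480 nm, Em 540 nm) over 15 min with 1.5 microM Rhodamine110 peptide and 25 nM linked protease.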

[11] = Vero cells viability qHTS for Zika virus inhibitors (AID 1347167); also: % is scaled to controls: 0 for no effect and ±100 for the full control effect
Outline: (§1)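 Counter-screen for cytotoxicity of hits from NS2B-NS3 protease qHTS. Overnight-attached cells (2.5 x 10^5 cells/mL, DMEM/4% FBS) were dosed in titration, incubated 24 to 48 hours, then assayed by CellTiter Glo.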

[12] = tested on: Zika virus NS2B-NS3 protease (unlinked complex); assay: Confirmatory screen GU AMC qHTS for Zika virus inhibitors (AID 1347153); also: nearly all actives have a fitted effect of over 70% in size; also: potency is read from the fitted curve at half-maximal effect;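 as to activity, negative = inhibition: percent inhibition with 0% = no inhibitor control and 100% = no enzyme control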
Outline: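 Unlinked enzyme 25 nM, Tris pH 8.0/0.01% Tween 20; cpd 15 min RT, dark; + AMC substrate 10 µM (Km 18.3 µM); 340/450 nm read at t0 and 15 min; % inhibition → 4-param fit.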

[13] = tested on: Zika virus NS2B-NS3 protease (linked); assay: 384 well plate NINDS AMC confirmatory qHTS for Zika virus inhibitors (AID 1347163); conditions: Recombinant NS2B-NS3 protease, Ac-VKTGKR-AMC fluorescence; also: potency is read from the fitted curve at half-maximal effect; nearly all actives have a fitted effect of over 50% in size
Outline: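 Linked protease 5/30/60 nM final; cpds up to 1 mM final, ~15 min preinc. Substrate Ac-VKTGKR-AMC 30 microM final. RT, dark, 25 min; FI ex 355/em 460; normalized to no-enzyme/no-inhibitor ctrls.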

[14] = tested on: Zika virus NS2B-NS3 protease (linked construct); assay: 384 well plate NINDS Rhodamine confirmatory qHTS for Zika virus inhibitors (AID 1347164); conditions: rhodamine-110 peptide substrate fluorescence; also: potency is read from the fitted curve at half-maximal effect; nearly all actives have a fitted effect of over 65% in size
Outline: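 Compounds are incubated about 15 minutes with linked protease (5, 30 or 60 nM final). Rhodamine 110-tagged Ac-LKRR substrate (10 microM final) is added and fluorescence measured after 25 minutes.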

[15] = HepG2 cells viability qHTS for Zika virus inhibitors (AID 1347168); also: potency is read from the fitted curve at half-maximal effect
Outline: as §1

[16] = Tertiary RLuc qRT-PCR qHTS assay for Zika virus inhibitors (AID 1347169); also: nearly all actives have a fitted effect of over 55% in size; also: potency is read from the fitted curve at half-maximal effect
Outline: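 Orthogonal cell-based infection assay using recombinant ZIKV-RLuc (Cambodian) in Vero cells; compound added prior to virus at MOI 1-2. Incubation lasts 48-72 hrs at 37 degrees C before live-cell Renilla substrate is added and luminescence measured.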

[17] = qHTS to identify inhibitors of the type 1 interferon - major histocompatibility complex class I in skeletal muscle: primary screen against the NCATS LOPAC collection (AID 1347405);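 also: lytic HiBiT luminescence reporting HLA-B protein level; % is scaled to controls: 0 for no effect and ±100 for the full control effect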
Outline: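 Immortalized human C25cl48 myoblasts with HiBiT knocked into endogenous HLA-B*08:01 were stimulated with 4.0 ng/ml IFN-beta and given compounds in a 7-point, 1:4.3 titration from 46 uM final; after 24 hrs, lytic HiBiT luminescence was read.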

[18] = target: Lysine-specific demethylase 5B (Homo sapiens) (UniProt Q9UGL1); assay: Optimization screen for KDM5B Histone Demethylases FDH coupled qHTS against the LOPAC library (AID 1347166); conditions: KDM5B demethylation, FDH-coupled NADH fluorescence (FDH is formaldehyde dehydrogenase); at 57.5 µM (top of the series); also: 0% is about no effect
Lysine-specific demethylase 5B (Homo sapiens), sequence (Q9UGL1 whole entry, looked up): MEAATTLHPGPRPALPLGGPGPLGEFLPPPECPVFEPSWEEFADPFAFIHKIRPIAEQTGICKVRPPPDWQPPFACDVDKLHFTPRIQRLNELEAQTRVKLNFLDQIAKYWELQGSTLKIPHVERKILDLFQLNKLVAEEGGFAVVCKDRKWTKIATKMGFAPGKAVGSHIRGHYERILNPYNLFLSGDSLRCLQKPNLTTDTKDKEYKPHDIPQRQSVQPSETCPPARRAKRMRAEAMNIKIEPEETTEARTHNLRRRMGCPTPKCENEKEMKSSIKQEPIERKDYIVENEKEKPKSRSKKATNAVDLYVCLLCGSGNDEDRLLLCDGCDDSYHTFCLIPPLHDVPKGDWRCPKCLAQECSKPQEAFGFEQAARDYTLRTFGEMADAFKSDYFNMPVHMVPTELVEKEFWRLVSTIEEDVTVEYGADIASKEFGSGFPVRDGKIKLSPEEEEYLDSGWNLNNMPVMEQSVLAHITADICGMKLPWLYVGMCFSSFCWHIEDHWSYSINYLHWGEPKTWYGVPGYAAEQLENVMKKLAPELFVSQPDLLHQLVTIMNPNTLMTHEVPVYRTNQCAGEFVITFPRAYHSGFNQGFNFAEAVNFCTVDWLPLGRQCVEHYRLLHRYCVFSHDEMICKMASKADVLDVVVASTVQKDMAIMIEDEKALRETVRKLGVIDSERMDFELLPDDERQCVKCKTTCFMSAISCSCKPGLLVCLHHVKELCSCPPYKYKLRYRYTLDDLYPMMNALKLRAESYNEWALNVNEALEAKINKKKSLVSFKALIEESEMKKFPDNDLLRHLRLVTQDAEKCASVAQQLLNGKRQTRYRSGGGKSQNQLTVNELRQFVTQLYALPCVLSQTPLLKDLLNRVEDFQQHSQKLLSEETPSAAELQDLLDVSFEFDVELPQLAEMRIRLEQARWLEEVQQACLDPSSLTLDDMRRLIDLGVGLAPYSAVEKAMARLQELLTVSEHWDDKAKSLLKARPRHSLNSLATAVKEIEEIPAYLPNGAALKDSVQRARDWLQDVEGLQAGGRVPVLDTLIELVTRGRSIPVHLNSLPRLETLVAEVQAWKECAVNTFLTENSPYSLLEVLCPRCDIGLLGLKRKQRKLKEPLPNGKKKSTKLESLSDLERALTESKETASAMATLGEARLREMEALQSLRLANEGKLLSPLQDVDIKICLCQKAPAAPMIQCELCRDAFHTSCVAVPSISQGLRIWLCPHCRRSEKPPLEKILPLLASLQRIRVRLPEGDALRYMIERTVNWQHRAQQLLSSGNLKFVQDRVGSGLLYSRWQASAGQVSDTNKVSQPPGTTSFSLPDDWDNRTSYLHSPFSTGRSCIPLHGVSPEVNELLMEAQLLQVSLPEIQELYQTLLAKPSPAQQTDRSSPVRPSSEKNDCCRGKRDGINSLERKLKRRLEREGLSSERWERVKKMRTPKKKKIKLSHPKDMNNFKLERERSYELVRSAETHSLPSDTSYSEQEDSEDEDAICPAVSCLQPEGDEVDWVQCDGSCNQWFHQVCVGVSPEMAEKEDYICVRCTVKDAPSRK
Outline: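 KDM5BDeltaAP (200nM final) preincubated 10 min with compound, then 12.5uM H3K4Me3, 25uM a-ketoglutarate, ascorbate, Fe(II), NAD+ and FDH added; 50mM HEPES pH 7.5, 0.01% Tween-20. NADH fluorescence (340/450 nm) change over 30 min, room temperature.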

[19] = ZIKV-mCherry secondary qHTS for Zika virus inhibitors (AID 1347158); also: top concentration of the series differs between compounds
Outline: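 Vero cells, 5,000/well, plated overnight at 37 °C, then compound added and infected with recombinant ZIKV-mCherry at MOI 1 for 48-72 h. PFA-fixed, Hoechst nuclear stain, high-content imaging; cells with mCherry intensity above 450 RFU scored infected, reported as percent infection.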

O=C(NCC1CN(c2ccc(N3CCOCC3=O)cc2)C(=O)O1)c1ccc(Cl)s1 (configuration not stated)
inactive: Potency [1] | Potency [2] | outcome [3] | Potency [4] | Potency [5] | outcome [6]

Cc1ccc(S(=O)(=O)N[C@@H](Cc2ccccc2)C(=O)CCl)cc1
inactive: Potency [7] | Potency [1] | outcome [8]

COc1cc(NCc2ccc3nc(N)nc(N)c3c2C)cc(OC)c1OC
active: Potency [9] 24.1 µM | Potency [5] 26.2 µM
inactive: Potency [10] | Potency [11] | outcome [6]

O=C(O)c1ccc(-n2nc(-c3ccccc3O)nc2-c2ccccc2O)cc1
active: Potency [10] 11 µM | Potency [13] 112 µM | Potency [14] 35.5 µM | Potency [16] 13.1 µM
inactive: Potency [9] | Potency [12] | Potency [1] | Potency [11] | Potency [15] | Potency [4] | Potency [5] | outcome [6]

Clc1ccccc1CN1CCc2sccc2C1
inactive: Potency [1]

CC1(C)[C@H](C(=O)O)N2C(=O)C[C@H]2S1(=O)=O
inactive: Potency [1] | Potency [2] | outcome [3] | Potency [4] | outcome [6]

CCCc1nc(C)c2c(=O)[nH]c(-c3cc(S(=O)(=O)N4CCN(CC)CC4)ccc3OCC)nn12
inactive: Potency [9] | Potency [12] | Potency [10] | Potency [11] | Potency [15] | Potency [16] | Potency [4] | Potency [5] | outcome [6]

OCc1ccc(-c2nn(Cc3ccccc3)c3ccccc23)o1
inactive: Potency [11] | outcome [17] | outcome [8] | Potency [5]
active: Potency [7] 23.8 µM | Potency [9] 24.1 µM | Potency [12] 24.1 µM | Potency [1] 30.4 µM | Potency [15] 11.7 µM

CC(C)NCC(O)c1ccc(NS(C)(=O)=O)cc1 (configuration not stated)
inactive: Potency [7] | Potency [1] | activity, negative = inhibition [18] -4.54% | outcome [17] | outcome [8] | Potency [5]

Cc1ncc([N+](=O)[O-])n1CCO
inactive: Potency [1]

Cc1nnc(C(=O)NC(C)(C)c2nc(C(=O)NCc3ccc(F)cc3)c(O)c(=O)n2C)o1
inactive: Potency [1] | Potency [2] | outcome [3] | Potency [4] | Potency [5] | outcome [6]

COC(=O)Nc1nc2ccc(C(=O)c3ccccc3)cc2[nH]1
inactive: Potency [7] | Potency [1] | outcome [19] | Potency [11] | Potency [15] | outcome [6]
active: Potency [13] 126 µM | Potency [14] 178 µM | Potency [16] 0.829 µM
